We go through seven sequences from the supplement of paper PMC10338343.

± gives the standard deviation.

The test system of this assay is MILI (PIWIL2) piRISC loaded with L1MC piRNA (26 nt). The assay can be described thus: pre-steady-state target cleavage rate (min^-1); guide: L1MC piRNA 5'p-UAACUAAAUACUAUGCAAGCUGUAGG; MIWI and MILI are mouse PIWI proteins and EfPiwi is from a freshwater sponge; tags in brackets are library labels; higher = faster piRNA-guided slicing of the target. Particulars: auxiliary factor: none (no GTSF1). In a few lines: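 Cleave-'n-Seq: 1 nM active affinity-purified piRISC with one synthetic guide and 0.1 nM transcribed, DNA-blocked target RNA library were mixed, with or without 500 nM GTSF1 partner protein, in HEPES–potassium acetate buffer at 33 °C for 0–8 or 0–960 min. Uncleaved targets were sequenced and normalised to depth and to weakly complementary targets, three trials were pooled, and k3 was capped at 0.0001 min^-1. The pre-steady-state cleavage rate was fitted […].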
Consider UCCUGGAUGUCGAACGAUAGUUAUUUAGUUA, for which the “pre-steady-state target cleavage rate” value is under 0.0001.

On to UCCUGGAUGUCGAUGGAUUGUAUUUAGUUA, for which the “pre-steady-state target cleavage rate” value is under 0.0001.

With UCCUGGAUGUCGAACGUAAGUAUUAUAGUUA, the “pre-steady-state target cleavage rate” value is under 0.0001.

In the case of UCCUGGAUGUCGAACGUAUUUAUUUAGUUA, the “pre-steady-state target cleavage rate” value is under 0.0001.

On to UCCUGGAUGUCGAACGUUACUAUUAAGUUA, for which the “pre-steady-state target cleavage rate” value was under 0.0001.

Take UCCUGGAUGUCGAACGAUAGUAUUUAAGUUA: the “pre-steady-state target cleavage rate” value was under 0.0001.

As to UCCUGGUACAGCUUGCAUACAAUUUAGUUA, the “pre-steady-state target cleavage rate” value came to 0.00451 ± 0.0027.
